Laboratory results from PubChem BioAssay AID504773 (Broad Institute, 2011).
Potency and affinity values are given separately. A number with no mark means an inactive call.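 Rule for the calls: active = polarization signal falls with dose and the fitted half-maximal concentration is at or below ten times the sample's top valid dose; inconclusive = flat curve at 30 to 70% inhibition, or poor fit; inactive = signal rises, flat within 30%, or potency beyond limit.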

target: Golgi-associated PDZ and coiled-coil motif-containing protein (Homo sapiens) (UniProt Q9HD26); experiment: potency against CAL PDZ-peptide interaction – biochemical, fluorescence polarization, Cerulean-tagged CAL PDZ, cherry-picks, dose response (AID 504773); details: CAL PDZ-peptide binding, 1 h; series mostly up to 50 µM; activity change, negative = inhibition: at the top concentration;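 note: 0% = DMSO neutral wells and -100% = excess unlabeled competitor peptide wells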

SMILES	activity change, negative = inhibition [%]
Cn1nc(C(=O)N2CCCc3ccccc32)c2ccccc2c1=O	-9.28
CC1CCC(NC(=O)C2CCN(c3cnccn3)CC2)CC1 (stereo not drawn)	39.8
Cc1ccc(F)cc1N=Cc1c(O)c2ccccc2oc1=O	21.1
COc1ccc(CC(=O)N2CCC(CCC(=O)Nc3ccccc3)CC2)cc1	4.28
Cc1ccc2nc(NS(C)(=O)=O)sc2c1	9.89
Cc1ccc(/C=N/NC(=O)NN(C)c2ncc(C(F)(F)F)cc2Cl)cc1	9.61
C=CCOC(=O)C1=C(C)Nc2nc3ccccc3n2C1c1ccncc1 (stereo not drawn)	6.47
CCOC(=O)/C=C/C(=O)OCC(=O)Nc1ccc([N+](=O)[O-])cc1	29.7
Cc1ccc(S(=O)(=O)N2CCN(CCC#N)CC2)cc1	9.54
CC(=O)Nc1sc2c(c1C(c1ccccn1)N1CCN(C)CC1)CCCC2 (stereo not drawn)	24.4
Cc1ccc(C(=O)Nc2ccccc2)cc1S(=O)(=O)N1CCN(C)CC1	18.7
O=C(NC1(C(F)(F)F)NC(=O)N(C2CCCCC2)C1=O)C1CC1 (stereo not drawn)	-4.96
O=C(NCCCn1ccnc1)c1ccccc1F	19.4
Cc1cccc(-n2nc(C)c3c2NC2=C(C(=O)CCC2)C3c2ccccn2)c1 (stereo not drawn)	23.4
O=C(NC(Cc1c[nH]c2ccccc12)C(=O)O)/C(=C/c1ccc(F)cc1)NC(=O)c1ccccc1 (stereo not drawn)	8.53
Cc1sc2ncn(CC(=O)NCCCC(=O)N3CCN(Cc4ccc5c(c4)OCO5)CC3)c(=O)c2c1C	-11.6
O=C(CCC(=O)N1CCN(c2ccccc2F)CC1)N1CCN(c2ccccc2)CC1	-7.56
Cc1ccc2nc3c(nc2c1)-c1ccccc1C3=O	23.8
